Many of the other results were omitted from the sample, so hits are more common in it than they were.
RORg inh: inhibitors of mouse ROR gamma transcriptional activity | Drosophila S2 Gal4-RORgamma UAS-luciferase reporter, 20 h | hit rate 5.4% among 310,000 | P51450 | AID 2551 | Potency, µM (series often up to 53.6 µM), for the others: at the highest dose activity change, negative = inhibition, hits mostly inhibitors; further: potency means the concentration at half of the fitted maximal effect; on the % scale 0 is the no-effect control and ±100 the full control effect; nearly all actives have a fitted effect of over 60% in size
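Luminescence from a UAS-regulated Photinus luciferase reporter in stably transfected Drosophila Schneider cells is measured; decreased signal marks ROR gamma inhibition. Fusion expression is induced by 700 uM copper sulfate for 20 hr.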
Integrin act MD: activates integrin-mediated alleviation for muscular dystrophy | alpha7betagal myoblasts, beta-gal FDG fluorescence, 48 h | Potency, µM (titrated, usually from 38.3 µM), inactives show top-dose activation, hits mostly activators | hit rate 0.064% among 350,000;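 further: potency means the concentration at half of the fitted maximal effect; 100% = response of the positive control SU9516; nearly all actives have a fitted effect of over 60% in size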
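Alpha7betagal+/- myoblasts (passage 13) were plated 16-24 hr, then exposed to compounds (1:260 dilution of DMSO stock) for 48 hours at 37C. After MPER lysis, β-galactosidase reporter activity was read as FDG fluorescence (ex 480/em 540) after 30 minutes.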
VP16 counter: inhibits Gal4-VP16 luciferase reporter, ROR gamma counter-screen. hit rate 3.5% among 310,000. Drosophila S2 Gal4-VP16 UAS-luciferase, luminescence, 20 h. AID 2546. Potency, µM (highest dose often 53.6 µM), for inactives: at the top dose activity, negative = inhibition, hits mostly inhibitors;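 further: Gal4-VP16 expression switched on by copper sulfate through the metallothionein promoter; potency means the concentration at half of the fitted maximal effect; on the % scale 0 is the no-effect control and ±100 the full control effect; nearly all actives have a fitted effect of over 50% in size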
ERG-DNA inh: inhibitors of human ERG Ets domain-DNA interaction; P11308; hit rate 0.028% among 370,000; AID 624246; fluorescence polarization, His-ERG Ets domain / labelled DNA; Potency, µM (doses to about 76.9 µM), without a hit: top-dose FP activity, negative = inhibition, hits mostly inhibitors; active means well fitted inhibition curve with a large enough effect in the polarisation, with a control signal flat; inconclusive means small, poorly fitted or top-dose-only effect, or effect the other way, or a change in a side signal; inactive means no such curve, though single readings can be large or run the other way; the % refers to the polarisation;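 further: polarization taken with two DNA probes labelled with fluorescein and Texas red; potency means the concentration at half of the fitted maximal effect; % of control where 0% means no effect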
Target sequence (P11308 whole entry, looked up, the tested form may be a part): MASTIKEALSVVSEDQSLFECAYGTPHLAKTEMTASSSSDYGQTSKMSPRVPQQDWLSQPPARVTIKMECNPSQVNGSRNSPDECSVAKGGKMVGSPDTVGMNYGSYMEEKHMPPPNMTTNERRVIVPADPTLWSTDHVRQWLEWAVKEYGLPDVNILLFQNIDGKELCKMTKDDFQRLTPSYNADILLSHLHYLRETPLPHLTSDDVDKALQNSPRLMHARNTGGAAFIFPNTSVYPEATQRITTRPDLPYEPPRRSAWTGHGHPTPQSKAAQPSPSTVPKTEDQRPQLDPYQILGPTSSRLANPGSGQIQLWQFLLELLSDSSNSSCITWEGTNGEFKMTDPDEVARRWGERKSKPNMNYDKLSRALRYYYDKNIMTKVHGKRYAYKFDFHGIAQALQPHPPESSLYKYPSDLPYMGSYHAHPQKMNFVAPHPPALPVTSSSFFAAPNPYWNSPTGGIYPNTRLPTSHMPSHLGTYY
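His-tagged ERG Ets domain (1 uM in the protein solution; 300mM KCl, 50mM Tris-HCl, 1mM EDTA, 1mM DTT, pH 7.5) received compound, then a probe mix of 5 nM fluorescein-DNA and 100nM Texas-615-DNA. Fluorescence polarization was read for both dyes.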
Giardia killer: Giardia lamblia killing | Giardia lamblia trophozoite viability | activity change, % at 7.66 µM, hits read low | hit rate 0.15% among 340,000; in the data active means activity change below about -80%; inconclusive means between about -30% and that limit;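 further: parasites exposed to compound for two days anaerobically before the ATP read; on the % scale 0 is the no-effect control and ±100 the full control effect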
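Trophozoites 100 cells/well + cpd; 48 hrs, 37 deg C, anaerobic. ATPLite 1-Step added, 15-30 min RT, luminescence read (ATP-based viability).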
* marks the source's active call; other numbers are inactive results; ? = inconclusive; . = no result shown; [ ] = remark or other dose. Unless noted, the call rests on the fitted dose curve; in most records, active means well fitted curve in the direction sought with a large enough effect; inconclusive means small, poorly fitted or top-dose-only effect, or another doubt; inactive means no such curve, though single readings can be large; an effect the other way counts as inactive or inconclusive.

SMILES	RORg inh	Integrin act MD	VP16 counter	ERG-DNA inh	Giardia killer
Cn1cccc1/C=N/n1c(-c2ccccc2)n[nH]c1=S	14.1µM*	0.5%	?	8.5%	23.8
Cc1ccc(NC(=S)N2CCc3[nH]c4ccccc4c3C2)cc1	6.31µM*	-36.0%	-8.2%	-21.7%	25.6
COc1cc(C2C(C#N)=C(N)OC3=C2C(=O)CC(C)(C)C3)cc2c1OCO2 (centres undefined)	.	-11.6%	.	-0.2%	-11.1
Cc1ccccc1NC(=O)NCc1ccc2c(c1)OCO2	-21.4%	-20.8%	-3.7%	12.1%	8.2
CCCC[C@@H](C=O)NC(=O)[C@H](CC(C)C)NC(=O)[C@H](CC(C)C)NC(C)=O	?	.	-14.3%	.	.
Cc1ccccc1C(=O)NNC(=S)NC(=O)c1ccccc1	0.794µM*	-1.6%	2.82µM*	7.3%	?
O=C(CCNc1ccc(F)cc1)c1cccc([N+](=O)[O-])c1	12.6µM*	0.0%	?	3.1%	5.3
CCCn1c(=S)[nH]c2cc(C(=O)N(CCO)Cc3ccccc3)ccc2c1=O	12.6µM*	-9.3%	?	3.7%	-3.4
CCCn1c(=O)cc(N)n(-c2ccc(OC(F)(F)F)cc2)c1=O	-2.1%	?	2.5%	-2.8%	-5.6
Cc1[nH]n2c(=O)c3c(nc2c1-c1ccc(Cl)cc1)CCC3	2.24µM*	-11.8%	?	0.2%	-5.1
COc1ccc(-n2c(-c3cccc(C)c3[N+](=O)[O-])n[nH]c2=S)cc1	7.94µM*	34.7%	-5.8%	3.3%	1.9
Cc1ccc2cccc(NC(=S)NC(=O)c3ccnn3C)c2n1	?	-29.5%	?	-11.3%	3.5
CCOC(=O)c1ccc(NC(=S)NC(=O)c2cncc(Br)c2)cc1	2.24µM*	5.4%	?	-8.8%	-12.7
Cc1ccc(-c2ccc(/C=C(\C#N)C(N)=S)n2C)cc1	2.24µM*	-16.6%	?	15.2%	-12.5
Cc1ccc(N=Nc2c(C)[nH]n(C(N)=S)c2=O)cc1C	0.224µM*	-7.5%	1.12µM*	-1.6%	2.2
CN(C)c1ncnc2c1C(c1ccccc1)C(C)(C)O2 (centres undefined)	.	3.1%	.	-3.4%	-5.5
CCOc1ccc(-c2nc(CSCC(=O)NCc3ccc(Cl)cc3)c(C)o2)cc1	.	.	.	3.1%	.
Cc1cc(SCC#N)n2nc(C)c(-c3ccccc3)c2n1	1.26µM*	-51.0%	2.51µM*	-3.6%	-18.2
CCCc1cc(C(=O)Cc2ccc(F)cc2)c(O)cc1O	11.2µM*	-36.8%	?	1.5%	14.9
S=C(NC1CC2CCC1C2)N1CCN(c2cccc(Cl)c2)CC1 (centres undefined)	22.4µM*	-39.9%	-14.1%	-3.8%	0.3
Cc1cc(Cl)ccc1NC(=S)NCc1ccccc1	3.98µM*	33.2%	4.4%[0.365 µM]	8.0%	-14.7
CC1=CC23C(=O)C(C=C(CO)[C@@H](O)[C@]2(O)[C@H]1O)[C@H]1[C@@H](C[C@H]3C)C1(C)C (some centres undefined)	4.9%	.	-3.9%	.	.
O=C1CSC(c2cn(-c3ccccc3)nc2-c2cc3ccccc3o2)N1Cc1ccccc1 (centres undefined)	0.7%	?	13.8%	-2.9%	9.8
COc1ccc(NC(=O)c2ccc3c(=O)n(-c4ccc(OC)cc4OC)c(=S)[nH]c3c2)c(OC)c1	2.82µM*	-33.5%	8.91µM*	2.3%	-4.3
S=c1[nH]nc(-c2cccs2)n1/N=C/c1cn(-c2ccccc2)nc1-c1ccccc1	-43.1%	1.5%	-5.5%	28.1%	-8.8
SMILES	RORg inh	Integrin act MD	VP16 counter	ERG-DNA inh	Giardia killer
COc1ccccc1OCc1cc(C(=O)NCc2ccc(N3CCCC3=O)cc2)no1	34.8%	25.8%	-6.7%	21.7%	9.3
Cc1ccc(OCC(=O)N/N=C/c2ccc([N+](=O)[O-])o2)cc1	?	-53.6%	?	-2.1%	-101.2*
Cc1ccc(C(=O)NNC(=O)C2CCN(c3ncccn3)CC2)cc1	7.5%	4.8%	1.8%	-5.3%	9.2
COC(=O)Cc1ccc(NC(=S)Nc2cccc(C)n2)cc1	4.47µM*	0.0%	?	2.2%	6.1
O=C(CN1c2ccccc2S(=O)(=O)c2ccccc21)Nc1ccccc1Cl	.	.	.	2.3%	.
CC(=O)C(Sc1nc(NC(C)(C)C)nc(N(C)C)n1)C(C)=O	6.31µM*	-24.1%	14.1µM*	-6.4%	-1.5
CN1CCN(c2ncc3nc(CCc4ccccc4)c(=O)n(Cc4ccc(F)cc4)c3n2)CC1	-43.8%	.	-24.8%	.	.
O=C(Nc1ccc(Oc2cccnc2)cc1)c1ccccc1Cl	?	10µM*	-15.6%	4.7%	-10.5
Cc1sc(NC(=O)Cc2ccc3c(c2)OCO3)nc1-c1ccc2c(c1)CCN2C(=O)c1ccc(F)cc1	1.5%	-2.6%	3.1%	11.4%	-10.5
CCOC(=O)c1cccc(NC(=O)N2CCC(CN3CCCCCC3)CC2)c1	.	.	.	0.8%	.
COc1ccc2[nH]c(C)c(CCNC(=S)Nc3cc(C)cc(C)c3)c2c1	2.24µM*	5.1%	11.2µM*	2.4%	?
Cc1[nH]n(C(N)=S)c(=O)c1N=Nc1ccc2ccccc2c1	1µM*	11.1%	3.98µM*	-21.0%	-8.8
CCC(=O)O[C@]1(C(=O)CCl)[C@@H](C)C[C@H]2[C@@H]3CCC4=CC(=O)C=C[C@]4(C)[C@@]3(F)[C@@H](O)C[C@@]21C	11.2µM*	.	?	-9.5%	-2.2
COCc1nc2ccccc2n1Cc1ccccc1C	?	-12.2%	8.6%	2.1%	-19.1
O=C1c2ccccc2C(=O)C1c1ccncc1	?	20.9%	11.2µM*	-3.7%	?
CC(=O)Nc1ccc(Cc2ccncc2)cc1	-22.2%	-3.2%	4.9%[0.365 µM]	0.7%	-1.7
Fc1ccc(/C=N/n2c(-c3cccs3)n[nH]c2=S)cc1	2µM*	26.7%[7.66 µM]	3.98µM*	-7.3%	-12.1
Cc1csc(/C(C#N)=N/O)n1	20.1%	-1.6%	?	-5.8%	-7.9
CCCN1CNC(=S)N(c2cccc(C)c2C)C1	10µM*	19.9%	?	-2.9%	-9.9
O=C1c2ccccc2NC(c2ccc(O)cc2)N1/N=C/c1ccc(O)cc1 (centres undefined)	-15.9%	-20.3%	24.0%	-14.8%	-2.5
COc1ccc(C2CC(c3ccccc3)=NN2c2ccc(/C=N/NC(=O)c3ccncc3)cc2)cc1 (centres undefined)	3.16µM*	-21.1%	7.08µM*	-1.1%	15.6
CC1CCCCC12NC(=O)N(CC(=O)N1CCN(S(=O)(=O)/C=C/c3ccccc3)CC1)C2=O (centres undefined)	.	-26.3%	.	-4.9%	-7.9
CCOC(=O)c1ccc(NC(=S)NCCc2ccc(OC)c(OC)c2)cc1	10µM*	-45.4%	?	-4.5%	-17.6
COc1ccc(C(=O)Nn2c(SCC(=O)N3CCC(C)CC3)nc3ccccc3c2=O)cc1	10µM*	1.4%	10µM*	0.3%	?
CCN1CCOC(=O)C1CC(=O)Nc1cccc(OC)c1 (centres undefined)	.	.	.	6.4%	.
Cc1ccc2nc(Cl)c3cc(C(=O)NCCCN(C)Cc4ccccc4)sc3c2c1	.	.	.	-8.1%	.

Screening results from PubChem.
